Assay results: PubChem BioAssay AID1159580 (chemical genetic matrix, 2015)
“And” between values parts separate entries of the source, which are not always exact repeats. Equal entries are not always repeated. The campaign covered roughly 5,500 compounds. About 2,000 (36%) were called active. Another 18% or so got no clear call; they are omitted. This is one part of the list. Unmarked numbers belong to inactive results. Rule as the data show it: active = normalized growth mostly below about 0.91 (no sharp cut-off); inconclusive = no clear call, values can overlap the other calls; inactive = mostly above about 0.92.

Experiment: chemical genetic growth profiling, strain panel (AID 1159580);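 also: tested at 20 µM; growth read once vehicle control cultures reached saturation at 30 °C; 1 = growth at the plate median or of vehicle wells; lower values mean less growth of the strain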
Settings: growth OD

Question: For CC(CN1c2ccccc2Sc2ccccc21)N(C)C (configuration not stated), which normalized growth (S. cerevisiae deletion strains, locus YKL009W, strain mrt4, hits give low values) is on record?
Answer: 0.924

Question: What about the normalized growth (S. cerevisiae deletion strains, locus YKL068W, hits give low values) of the same molecule?
Answer: 0.982

Question: And the normalized growth (S. cerevisiae deletion strains, locus YKL085W, strain MDH1 (second series), hits give low values)?
Answer: 0.965

Question: And the normalized growth (S. cerevisiae deletion strains, locus YKL085W, strain MDH1, hits give low values)?
Answer: 0.965

Question: And the normalized growth (S. cerevisiae deletion strains, locus YKL160W, strain elf1, hits give low values)?
Answer: 0.913

Question: And the normalized growth (S. cerevisiae deletion strains, locus YKL190W, strain CNB1, hits give low values)?
Answer: 0.995

Question: And the normalized growth (S. cerevisiae deletion strains, locus YKR001C, strain vps1, hits give low values)?
Answer: 0.968

Question: What about the normalized growth (S. cerevisiae deletion strains, locus YKR026C, strain gcn3, hits give low values) of the same molecule?
Answer: 0.972

Question: What about the normalized growth (S. cerevisiae deletion strains, locus YKR091W, strain srl3, hits give low values) of the same molecule?
Answer: 0.983

Question: And the normalized growth (S. cerevisiae deletion strains, locus YLL001W, strain dnm1, hits give low values)?
Answer: 0.879 (active)

Question: And the normalized growth (S. cerevisiae deletion strains, locus YLL026W, hits give low values)?
Answer: 0.943

Question: What about the normalized growth (S. cerevisiae deletion strains, locus YLL041C, strain sdh2, hits give low values) of the same molecule?
Answer: 0.982

Question: And the normalized growth (S. cerevisiae deletion strains, locus YLR027C, strain aat2, hits give low values)?
Answer: 0.932

Question: And the normalized growth (S. cerevisiae deletion strains, locus YLR039C, strain RIC1, hits give low values)?
Answer: 1.23

Question: And the normalized growth (S. cerevisiae deletion strains, locus YLR058C, strain SHM2, hits give low values)?
Answer: 0.957

Question: And the normalized growth (S. cerevisiae deletion strains, locus YLR102C, strain apc9, hits give low values)?
Answer: 0.981

Question: What about the normalized growth (S. cerevisiae deletion strains, locus YLR113W, strain HOG1, hits give low values) of the same molecule?
Answer: 1.03

Question: What about the normalized growth (S. cerevisiae deletion strains, locus YLR221C, strain rsa3, hits give low values) of the same molecule?
Answer: 0.969

Question: And the normalized growth (S. cerevisiae deletion strains, locus YLR258W, strain gsy2, hits give low values)?
Answer: 0.974

Question: And the normalized growth (S. cerevisiae deletion strains, locus YLR262C, strain YPT6 (second series), hits give low values)?
Answer: 1.07

Question: And the normalized growth (S. cerevisiae deletion strains, locus YLR262C, strain YPT6, hits give low values)?
Answer: 1.34

Question: And the normalized growth (S. cerevisiae deletion strains, locus YLR268W, strain sec22, hits give low values)?
Answer: 0.947

Question: What about the normalized growth (S. cerevisiae deletion strains, locus YLR320W, strain mms22, hits give low values) of the same molecule?
Answer: 0.944

Question: What about the normalized growth (S. cerevisiae deletion strains, locus YLR330W, strain CHS5, hits give low values) of the same molecule?
Answer: 0.993

Question: What about the normalized growth (S. cerevisiae deletion strains, locus YLR342W, strain FKS1 (second series), hits give low values) of the same molecule?
Answer: 0.928

Question: What about the normalized growth (S. cerevisiae deletion strains, locus YLR342W, strain FKS1, hits give low values) of the same molecule?
Answer: 0.844 (active)

Question: What about the normalized growth (S. cerevisiae deletion strains, locus YLR357W, strain rsc2, hits give low values) of the same molecule?
Answer: 0.99

Question: And the normalized growth (S. cerevisiae deletion strains, locus YLR370C, strain arc18, hits give low values)?
Answer: 0.938

Question: And the normalized growth (S. cerevisiae deletion strains, locus YLR371W, strain rom2, hits give low values)?
Answer: 0.962

Question: And the normalized growth (S. cerevisiae deletion strains, locus YLR384C, strain iki3, hits give low values)?
Answer: 0.968

Question: What about the normalized growth (S. cerevisiae deletion strains, locus YLR418C, strain cdc73, hits give low values) of the same molecule?
Answer: 0.955

Question: And the normalized growth (S. cerevisiae deletion strains, locus YML016C, strain PPZ1, hits give low values)?
Answer: 0.985

Question: What about the normalized growth (S. cerevisiae deletion strains, locus YML032C, strain rad52, hits give low values) of the same molecule?
Answer: 0.908

Question: What about the normalized growth (S. cerevisiae deletion strains, locus YML120C, strain ndi1, hits give low values) of the same molecule?
Answer: 0.921

Question: What about the normalized growth (S. cerevisiae deletion strains, locus YML124C, strain tub3, hits give low values) of the same molecule?
Answer: 0.983

Question: And the normalized growth (S. cerevisiae deletion strains, locus YMR058W, strain fet3, hits give low values)?
Answer: 0.94

Question: What about the normalized growth (S. cerevisiae deletion strains, locus YMR078C, strain ctf18, hits give low values) of the same molecule?
Answer: 0.98

Question: And the normalized growth (S. cerevisiae deletion strains, locus YMR125W, strain sto1, hits give low values)?
Answer: 0.988

Question: What about the normalized growth (S. cerevisiae deletion strains, locus YMR129W, hits give low values) of the same molecule?
Answer: 0.97

Question: What about the normalized growth (S. cerevisiae deletion strains, locus YMR205C, strain PFK2, hits give low values) of the same molecule?
Answer: 0.968

Question: And the normalized growth (S. cerevisiae deletion strains, locus YMR223W, strain ubp8, hits give low values)?
Answer: 0.992

Question: What about the normalized growth (S. cerevisiae deletion strains, locus YMR231W, strain pep5, hits give low values) of the same molecule?
Answer: 0.983

Question: And the normalized growth (S. cerevisiae deletion strains, locus YMR263W, strain SAP30, hits give low values)?
Answer: 0.999

Question: What about the normalized growth (S. cerevisiae deletion strains, locus YMR307W, strain GAS1, hits give low values) of the same molecule?
Answer: 1.12

Question: What about the normalized growth (S. cerevisiae deletion strains, locus YNL067W, strain RPL9B, hits give low values) of the same molecule?
Answer: 0.924

Question: And the normalized growth (S. cerevisiae deletion strains, locus YNL071W, strain lat1, hits give low values)?
Answer: 0.969

Question: And the normalized growth (S. cerevisiae deletion strains, locus YNL128W, strain TEP1, hits give low values)?
Answer: 1.02

Question: And the normalized growth (S. cerevisiae deletion strains, locus YNL175C, strain NOP13, hits give low values)?
Answer: 1.01

Question: And the normalized growth (S. cerevisiae deletion strains, locus YNL183C, strain NPR1, hits give low values)?
Answer: 0.964

Question: And the normalized growth (S. cerevisiae deletion strains, locus YNL197C, strain WHI3, hits give low values)?
Answer: 1.01

Question: What about the normalized growth (S. cerevisiae deletion strains, locus YNL209W, strain ssb2, hits give low values) of the same molecule?
Answer: 0.962

Question: What about the normalized growth (S. cerevisiae deletion strains, locus YNL224C, strain SQS1, hits give low values) of the same molecule?
Answer: 1.01

Question: And the normalized growth (S. cerevisiae deletion strains, locus YNL233W, strain BNI4, hits give low values)?
Answer: 0.925

Question: What about the normalized growth (S. cerevisiae deletion strains, locus YNL248C, strain rpa49, hits give low values) of the same molecule?
Answer: 0.971

Question: What about the normalized growth (S. cerevisiae deletion strains, locus YNL250W, strain rad50, hits give low values) of the same molecule?
Answer: 0.958

Question: And the normalized growth (S. cerevisiae deletion strains, locus YNL271C, strain bni1, hits give low values)?
Answer: 0.973

Question: And the normalized growth (S. cerevisiae deletion strains, locus YNL298W, strain CLA4, hits give low values)?
Answer: 0.978

Question: What about the normalized growth (S. cerevisiae deletion strains, locus YNL307C, strain MCK1, hits give low values) of the same molecule?
Answer: 0.958

Question: What about the normalized growth (S. cerevisiae deletion strains, locus YNL322C, strain KRE1 (second series), hits give low values) of the same molecule?
Answer: 0.976

Question: And the normalized growth (S. cerevisiae deletion strains, locus YNR049C, strain mso1, hits give low values)?
Answer: 0.977

Question: And the normalized growth (S. cerevisiae deletion strains, locus YNR052C, strain pop2, hits give low values)?
Answer: 0.976

Question: What about the normalized growth (S. cerevisiae deletion strains, locus YOL006C, strain TOP1, hits give low values) of the same molecule?
Answer: 0.79

Question: And the normalized growth (S. cerevisiae deletion strains, locus YOL012C, strain htz1)?
Answer: 1.06

Question: What about the normalized growth (S. cerevisiae deletion strains, locus YOL147C, strain pex11, hits give low values) of the same molecule?
Answer: 0.976

Question: What about the normalized growth (S. cerevisiae deletion strains, locus YOR001W, strain rrp6, hits give low values) of the same molecule?
Answer: 0.889 (active)

Question: What about the normalized growth (S. cerevisiae deletion strains, locus YOR061W, strain CKA2, hits give low values) of the same molecule?
Answer: 0.955

Question: What about the normalized growth (S. cerevisiae deletion strains, locus YOR069W, strain VPS5, hits give low values) of the same molecule?
Answer: 0.986

Question: And the normalized growth (S. cerevisiae deletion strains, locus YOR070C, strain gyp1, hits give low values)?
Answer: 0.965

Question: And the normalized growth (S. cerevisiae deletion strains, locus YOR080W, strain dia2, hits give low values)?
Answer: 0.963

Question: What about the normalized growth (S. cerevisiae deletion strains, locus YOR083W, strain WHI5 (second series), hits give low values) of the same molecule?
Answer: 1.02

Question: And the normalized growth (S. cerevisiae deletion strains, locus YOR083W, strain WHI5, hits give low values)?
Answer: 0.898

Question: What about the normalized growth (S. cerevisiae deletion strains, locus YOR106W, strain vam3, hits give low values) of the same molecule?
Answer: 0.884

Question: What about the normalized growth (S. cerevisiae deletion strains, locus YOR136W, strain idh2, hits give low values) of the same molecule?
Answer: 0.968

Question: And the normalized growth (S. cerevisiae deletion strains, locus YOR144C, strain elg1, hits give low values)?
Answer: 0.989

Question: And the normalized growth (S. cerevisiae deletion strains, locus YOR184W, strain ser1, hits give low values)?
Answer: 1.01

Question: And the normalized growth (S. cerevisiae deletion strains, locus YOR231W, strain MKK1, hits give low values)?
Answer: 1.01

Question: And the normalized growth (S. cerevisiae deletion strains, locus YOR265W, strain rbl2, hits give low values)?
Answer: 0.955

Question: What about the normalized growth (S. cerevisiae deletion strains, locus YOR270C, strain vph1, hits give low values) of the same molecule?
Answer: 0.998

Question: And the normalized growth (S. cerevisiae deletion strains, locus YOR290C, strain snf2, hits give low values)?
Answer: 0.96

Question: What about the normalized growth (S. cerevisiae deletion strains, locus YOR316C, strain cot1, hits give low values) of the same molecule?
Answer: 0.97

Question: And the normalized growth (S. cerevisiae deletion strains, locus YPL051W, strain arl3, hits give low values)?
Answer: 0.863 (active)

Question: What about the normalized growth (S. cerevisiae deletion strains, locus YPL078C, strain atp4, hits give low values) of the same molecule?
Answer: 0.838 (active)

Question: And the normalized growth (S. cerevisiae deletion strains, locus YPL106C, strain sse1, hits give low values)?
Answer: 0.929

Question: What about the normalized growth (S. cerevisiae deletion strains, locus YPL240C, strain hsp82, hits give low values) of the same molecule?
Answer: 0.965

Question: What about the normalized growth (S. cerevisiae deletion strains, locus YPL241C, strain CIN2, hits give low values) of the same molecule?
Answer: 0.989 and 0.995

Question: And the normalized growth (S. cerevisiae deletion strains, locus YPL256C, strain CLN2, hits give low values)?
Answer: 1.07

Question: And the normalized growth (S. cerevisiae deletion strains, locus YPR119W, strain clb2, hits give low values)?
Answer: 0.971

Question: And the normalized growth (S. cerevisiae deletion strains, locus YPR141C, strain kar3, hits give low values)?
Answer: 0.976

Question: And the normalized growth (S. cerevisiae deletion strains, locus YPR163C, strain tif3, hits give low values)?
Answer: 0.928

Question: And the normalized growth (S. cerevisiae deletion strains, locus YPR167C, strain met16, hits give low values)?
Answer: 0.97

Question: And the normalized growth (S. cerevisiae deletion strains, strain wtn01, hits give low values)?
Answer: 0.957

Question: What about the normalized growth (S. cerevisiae strains, strain wild type, hits give low values) of the same molecule?
Answer: 0.975
